Assay outcomes as filed in PubChem BioAssay.
A selection: hits, their analogues and other compounds. The true share with any hit is near 1.4%.
N370S GC mod: inhibitors or activators of N370S glucocerebrosidase for Gaucher disease. P04062. N370S GC spleen homogenate, 4MU-glucoside fluorescence. Potency, µM (doses to about 59.4 µM), without a hit: at the top dose activity change, negative = inhibition, most hits filed as inhibitors. 330,000 compounds, 0.092% hits. AID 2101;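 note: potency is the fitted concentration of half-maximal effect; 0% = full enzyme activity and -100% = no enzyme basal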
TCR activator: activators of T cell receptors; primary human leukocytes, anti-CD3, IL-2 HTRF, 48 h; Potency, µM (highest dose often 9.22 µM), for inactives: top-dose activation of IL-2 secretion, hits mostly activators; 330,000 tested, under 10 active; AID 504894; note: % of control where 0% means no effect
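IL-2 release read by HTRF sandwich (Eu cryptate donor, d2 acceptor, 665 nm emission) after 48 hr exposure of primary human leukocytes to compound together with anti-CD3 beads in the absence of co-stimulatory signals.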
BRCA1 expr up: increases BRCA1 expression. MCF7-BRCA1-FFLuc reporter, luminescence, 48 h; response scale: scaled: vehicle 0%, 10 µM genistein 100%. Potency, µM (titrated, usually from 46.1 µM), without a hit: top-dose activation, hits mostly activators. 380,000 compounds, 1.1% hits. AID 624202; note: potency is the fitted concentration of half-maximal effect; nearly all actives have a fitted effect of over 80% in size
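Luminescence from a BRCA1-driven firefly luciferase in MCF7 cells was the read-out, taken 15 min after substrate addition following 48 h compound exposure at 37 °C. Data were normalized to a 10 microM genistein control and DMSO vehicle.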
p53 reactivation: restores transcriptional activity of mutant p53; Potency, µM (highest dose often 92.2 µM), for inactives: at the top dose activity change, positive = activation, actives largely listed as activators; H1299 p53-A138V BP100-luciferase reporter, luminescence, 24 h; AID 504706; 320,000 compounds, 0.063% hits; note: potency is the fitted concentration of half-maximal effect; % of control where 0% means no effect; nearly all actives have a fitted effect of over 45% in size
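p53-null H1299 cells stably carrying temperature-sensitive p53-A138V and a BP100-luciferase reporter were pinned with compounds (4-point, 1:5 series) and held 24 hrs at 37 deg C. Luminescence was read 10 min after detection reagent.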
GLS inhibitor: blocks human kidney-isoform glutaminase activity; O94925; GLS enzymatic activity, qHTS titration; Potency, µM (top dose mostly 45.5 µM), for inactives: at the top dose activity change, negative = inhibition, most hits filed as inhibitors; 410,000 compounds, 0.21% hits; note: potency is the fitted concentration of half-maximal effect; % is set by controls: 0 for no effect and ±100 for the full control effect
Target sequence (O94925 whole entry, looked up, canonical isoform): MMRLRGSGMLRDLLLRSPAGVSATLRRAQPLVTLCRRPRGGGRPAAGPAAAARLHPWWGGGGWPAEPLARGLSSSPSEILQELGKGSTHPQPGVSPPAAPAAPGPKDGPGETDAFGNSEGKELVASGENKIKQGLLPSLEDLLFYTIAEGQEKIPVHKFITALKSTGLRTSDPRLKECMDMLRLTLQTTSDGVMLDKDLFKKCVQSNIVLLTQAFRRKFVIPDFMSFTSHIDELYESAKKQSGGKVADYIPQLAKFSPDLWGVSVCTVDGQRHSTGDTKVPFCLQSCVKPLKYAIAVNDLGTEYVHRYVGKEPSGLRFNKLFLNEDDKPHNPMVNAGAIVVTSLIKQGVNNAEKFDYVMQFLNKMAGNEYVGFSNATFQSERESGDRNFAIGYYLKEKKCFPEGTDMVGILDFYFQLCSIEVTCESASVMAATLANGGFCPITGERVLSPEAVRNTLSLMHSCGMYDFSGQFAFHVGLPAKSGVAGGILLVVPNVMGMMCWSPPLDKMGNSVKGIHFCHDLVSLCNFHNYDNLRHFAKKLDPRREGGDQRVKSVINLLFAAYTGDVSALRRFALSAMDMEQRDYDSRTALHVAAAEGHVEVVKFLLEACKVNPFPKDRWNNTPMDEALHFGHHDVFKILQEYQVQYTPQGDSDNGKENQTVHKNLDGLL
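hKGA in 45 mM KH2PO4 (pH 8.2), 0.02% Tween-20 with compound, then 1mM L-Glutamine (stock as added) plus glutamate oxidase/HRP/Amplex red coupling mix. Fluorescence read initially and after 30 min at RT; signal change reflects glutamate formation.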
TSHR antag: blocks TSH signaling through the human TSH receptor; TSHR-expressing cells, TSH-stimulated cAMP HTRF, 2 h; active compounds read low; activity change, negative = inhibition, % at 11.5 µM; P16473; 330,000 compounds, 0.2% hits;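 active = activity change below a set negative limit, meaning inhibition stronger than a set level, cut at about -70% in these data; inconclusive = activity change between two set negative limits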; note: % is set by controls: 0 for no effect and ±100 for the full control effect
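Inhibition of cAMP made by TSHR-expressing cells under TSH stimulation (4nM final, EC80; 2 h, 37 deg C) is quantified with a one-step lysis HTRF kit, anti-cAMP cryptate versus cAMP-d2.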
* marks the source's active call; other numbers are inactive results; ? = inconclusive; nt = no result shown; [ ] = remark or other dose. Unless noted, calls come from the whole dose curve; as a rule, active = well fitted curve in the direction sought with a large enough effect; inconclusive = small, poorly fitted or top-dose-only effect, or another doubt; inactive = no such curve, though single readings can be large; an effect the other way counts as inactive or inconclusive.

SMILES	N370S GC mod	TCR activator	BRCA1 expr up	p53 reactivation	GLS inhibitor	TSHR antag
CN(C)c1ccc(/C=C/C(=O)c2ccccc2O)cc1	6.7%	-1.5%	3.16µM*	?	55.5%	-23.4
Cc1cccc(C(=O)NC2C(=O)NNC2c2ccc(Cl)cc2)c1 (stereo not drawn)	-21.0%	6.3%	-11.8%	-4.9%	7.94µM*	-1.7
CCC(CO)Nc1ccn2nc(-c3ccccc3)cc2n1 (stereo not drawn)	nt	nt	3.55µM*	nt	-10.0%	nt
CCOc1c(O)ccc(/C=C2\SC(=S)NC2=O)c1[N+](=O)[O-]	?	1.6%	11.2µM*	8.0%	35.0%	-20.8
C(=C\c1ccccc1)/C=N/Nc1nc2ccccc2s1	-2.6%	-1.4%	7.94µM*	?	1.8%	-11.8
CCn1nnc2sc3c(c2c1=O)CCC(C)C3 (stereo not drawn)	0.2%	-4.3%	12.6µM*	?	5.4%	7.8
CC1=CC(=O)C(C(C)C)=C/C1=N/OS(=O)(=O)c1ccccc1	13.1%	10.1%	-100.6%	-15.2%	-6.3%	-97.6*
N#CCCN(C(=O)CSc1ccc2c(c1)OCCO2)c1ccccc1	0.0%	nt	3.3%	-2.6%	1.7%	-0.3
C/C(N)=C(/C#N)C(=O)CSc1nc2ccccc2[nH]1	-1.5%	-0.2%	7.94µM*	?	-0.4%	-7.4
O=C(CCCN1C(=O)/C(=C/c2ccccc2Cl)SC1=S)Nc1cccnc1	?	-0.7%	-64.0%	1.2%	-1.2%	-71.7*
Cc1onc(-c2ccccc2)c1NC(=O)N(Cc1ccccc1)C(C)C	12.3%	-1.5%	3.3%	-0.2%	-3.1%	-117.3*
O=C(NN=C1CCCCCC1)c1cccs1	1.2%	7.7%	?	39.8µM*	7.7%	-1.2
Cc1ccccc1OCC(=O)N(Cc1ccc(C(C)C)cc1)C1CCS(=O)(=O)C1 (stereo not drawn)	nt	nt	nt	nt	3.7%	nt
Cc1cccc(C)c1OCCCn1ccnc1	-10.8%	nt	-11.6%	?	4.7%	-130.0*
O=C(O)c1ccc(N/N=C/c2cccc3nccnc23)cc1	-14.6%	9.1%	12.6µM*	8.4%	-4.3%	-14.1
O=[N+]([O-])c1ccc(CSc2nc3ccccc3[nH]2)cc1	5.8%	-0.1%[46.1 µM]	3.98µM*	?	-10.7%	8.4
CN(C)c1ncc2nc(-c3cccs3)c(=O)n(C)c2n1	11.2%	nt	nt	nt	nt	nt
Cc1cnc2ccc(I)cc2c1/C=C/c1ccc(N(C)C)cc1	nt	nt	-53.0%	nt	nt	nt
Cn1c(-c2ccccc2)cc2c3no[n+]([O-])c3ccc21	-2.8%	-0.9%	-39.4%	7.08µM*	8.7%	-14.8
CC(CC(c1ccccc1)c1ccccc1)NC(C)(C)C (stereo not drawn)	nt	nt	nt	nt	9.4%	nt
CN(C)/[N+]([O-])=N/Oc1ccc([N+](=O)[O-])cn1	nt	nt	0.0%	nt	nt	nt
CC1(C)CC(=O)C2=C(C1)NC(Nc1nc3ccccc3o1)=NC2c1cccc(F)c1 (stereo not drawn)	nt	nt	15.9%	nt	nt	nt
Nc1ccc(NC(=O)NC2CCCCC2)cc1[N+](=O)[O-]	15.4%	-6.8%	3.98µM*	11.7%	-1.2%	10.2
COc1ccc2c(C)cc(=O)oc2c1	17.5%	-10.3%	0.8%	nt	-6.8%	nt
CCCCCCC[C@@H](C/C=C/CCC(=O)N(C)C/C(=C/Cl)C/C(=C\C(=O)N1CC(OC)=CC1=O)OC)OC	nt	95.7%	-53.8%	31.6µM*	-7.4%	11.1
SMILES	N370S GC mod	TCR activator	BRCA1 expr up	p53 reactivation	GLS inhibitor	TSHR antag
Cc1cc(/C=C2/NC(=O)N(c3ccccc3)C2=O)c(C)n1-c1cccnc1	-21.8%	-0.1%[46.1 µM]	1.26µM*	?	-12.6%	-7.8
COc1ccccc1/C=C/C(=O)NCCc1ccccn1	-6.3%	-8.5%	3.16µM*	?	-16.7%	11.7
NCc1cn(Cc2ccccc2)nc1-c1ccccc1	nt	nt	26.3%	nt	nt	nt
O=C(Cc1nc2ccccc2[nH]c1=O)c1ccccc1	22.7%	-14.0%	5.62µM*	25.9%	-11.4%	-3.5
O=C1S/C(=C\c2cccs2)C(=O)N1c1ccc(O)cc1	-7.0%	0.4%	11.2µM*	16.3%	-15.0%	-3.9
CCN(CC)c1ccc(-n2nc3cc(C)c(NC(=O)c4ccccc4C)cc3n2)c(C)c1	nt	nt	-21.0%	nt	-25.3%	nt
Clc1ncc(C#Cc2ccccc2)c2ncncc12	nt	nt	-61.3%	nt	nt	nt
Cc1cccc(-c2nc3cc([N+](=O)[O-])ccc3o2)c1	3.1%	-4.4%	2.51µM*	10.5%	-5.4%	6.8
O=C(CSc1nc(-c2ccccc2)ns1)N1CCOCC1	17.2%	5.6%	3.98µM*	8.7%	-10.3%	3.9
COc1cc(C2/C(=C(/O)c3ccccc3)C(=O)C(=O)N2c2ccccn2)ccc1O (stereo not drawn)	7.4%	-240.8%	16.6%	5.9%	8.91µM*	3.4
COc1ccc(NS(=O)(=O)c2cc(NC(=O)C3=NN(c4ccccc4)C(=O)CC3)ccc2C)cc1	nt	-16.4%	-37.9%	nt	13.2%	nt
Nc1[nH]c(=S)nc2nnsc12	nt	nt	7.1%	nt	nt	nt
COc1ccc(-c2ccc(C(=O)Nc3cccc(N(C)C)c3)c3occc23)c(C)c1	nt	nt	2.51µM*	nt	22.4%	nt
NC(=O)C1CCN(C(=O)CSc2nc3ccccc3[nH]2)CC1	15.4%	-0.1%	4.9%	0.7%	-15.9%	-3.1
COc1ccc(CCn2c3c(c(=O)[nH]c2=S)CN(CC(C)C)CN3)cc1OC	nt	nt	-31.1%	nt	nt	nt
CC(C)C(NC(=O)C1CCCCC1)C(=O)Nc1ccncc1 (stereo not drawn)	-4.3%	7.5%	1.9%	7.3%	-11.0%	-1.6
